According to PubChem BioAssay (NCATS):
Results filed as inconclusive are left out. A call without a number means that no potency is given here. Active and inactive are the calls of the source. Unless noted, the call rests on the fitted dose curve.

System: not listed separately
Assay: qHTS for Inhibitors of the Functional Ribonucleoprotein Complex (vRNP) of Lymphocytic Choriomeningitis Arenaviruses (LCMV): Viability assay - alamar blue signal for LCMV Primary Screen (AID 1347085; calls by dose curve; tested in HEK293 reporter line; further: nearly all actives have a fitted effect of over 80% in size)
Conditions: alamar blue viability counter-screen, LCMV vRNP screen cells; series mostly up to 57.5 µM
Potency means the concentration at half of the fitted maximal effect.

Row | SMILES | Potency
1 | NC1(c2ccc(-c3nc4ccn5c(=O)[nH]nc5c4cc3-c3ccccc3)cc2)CCC1 | 3.85 µM (active)
2 | CC(C)(C)C(=O)NCCCC(=O)O | inactive
3 | O=C(O)c1ccccc1Nc1cc(Cl)ccc1C(=O)O | inactive
4 | Cc1c(C(=O)NN2CCCCC2)nn(-c2ccc(Cl)cc2Cl)c1-c1ccc(Cl)cc1 | inactive
5 | C[C@H]1COc2c(C3(N)CC3)c(F)cc3c(=O)c(C(=O)O)cn1c23 | inactive
6 | C#C[C@]1(O)CC[C@H]2[C@@H]3[C@H](C)CC4=C(CCC(=O)C4)[C@H]3CC[C@@]21C | inactive
7 | NC(=O)Cc1cccc(C(=O)c2ccccc2)c1N | inactive
8 | CC(=O)OC/C=C(C)/C=C/C=C(C)/C=C/C1=C(C)CCCC1(C)C | inactive
9 | COC(=O)C1=C(C)NC(C)=C(C(=O)OC(C)(C)CN(C)CCC(c2ccccc2)c2ccccc2)C1c1cccc([N+](=O)[O-])c1 (stereo not given) | inactive
10 | CCCCc1ccc2nc(NC(=O)OC)[nH]c2c1 | 0.0385 µM (active)
11 | Nc1ccc2c(c1)CN1C(=O)c3ccccc3C1=N2 | inactive
12 | CCOc1ccc(Cc2nccc3cc(OCC)c(OCC)cc23)cc1OCC | inactive
13 | c1ccc(-c2ccc(C(c3ccccc3)n3ccnc3)cc2)cc1 (stereo not given) | inactive
14 | COCCOC(=O)C1=C(C)NC(C)=C(C(=O)OC/C=C/c2ccccc2)C1c1cccc([N+](=O)[O-])c1 (stereo not given) | inactive
15 | COc1ccc(/C=C/C(=O)c2ccc(OC)cc2OC)cc1 | inactive
16 | CC(=O)Oc1ccc(C2(c3ccc(OC(C)=O)cc3)C(=O)Nc3ccccc32)cc1 | inactive
17 | C[C@H]1[C@H]2CC[C@H]3[C@@H]4CC=C5C[C@@H](N(C)C)CC[C@]5(C)[C@H]4CC[C@]23CN1C | inactive
18 | CCOC(=O)C1=C(C)NC(C)=C(C(=O)OCC)C1c1ccccc1/C=C/C(=O)OC(C)(C)C | inactive
19 | C=CCNc1nc(NCC=C)nc(N2CCN(C(c3ccc(F)cc3)c3ccc(F)cc3)CC2)n1 | inactive
20 | Cc1nc2n(c(=O)c1CCN1CCC(C(=O)c3ccc(F)cc3)CC1)CCS2 | inactive
21 | CCNC(=O)N1CCN(CCCC(c2ccc(F)cc2)c2ccc(F)cc2)CC1 | inactive
22 | O=C(Nc1ncc([N+](=O)[O-])s1)c1cccs1 | inactive
23 | CN(C)CCn1nnnc1SCC1=C(C(=O)O)N2C(=O)[C@@H](NC(=O)Cc3csc(N)n3)[C@H]2SC1 | inactive
24 | COC(=O)Nc1nc2ccc(Sc3ccccc3)cc2[nH]1 | 5.44 µM (active)

Biological target: Nucleoprotein (Lymphocytic choriomeningitis virus (strain Armstrong)) (UniProt P09992)
Assay: qHTS for Inhibitors of the Functional Ribonucleoprotein Complex (vRNP) of Lymphocytic Choriomeningitis Arenaviruses (LCMV): LCMV Primary Screen - GLuc reporter signal (AID 1347086); further: nearly all actives have a fitted effect of over 70% in size
Conditions: LCMV minigenome vRNP cell assay, Gaussia luciferase reporter; series mostly up to 57.5 µM

Sequence of Nucleoprotein (Lymphocytic choriomeningitis virus (strain Armstrong)) (P09992 whole entry, looked up): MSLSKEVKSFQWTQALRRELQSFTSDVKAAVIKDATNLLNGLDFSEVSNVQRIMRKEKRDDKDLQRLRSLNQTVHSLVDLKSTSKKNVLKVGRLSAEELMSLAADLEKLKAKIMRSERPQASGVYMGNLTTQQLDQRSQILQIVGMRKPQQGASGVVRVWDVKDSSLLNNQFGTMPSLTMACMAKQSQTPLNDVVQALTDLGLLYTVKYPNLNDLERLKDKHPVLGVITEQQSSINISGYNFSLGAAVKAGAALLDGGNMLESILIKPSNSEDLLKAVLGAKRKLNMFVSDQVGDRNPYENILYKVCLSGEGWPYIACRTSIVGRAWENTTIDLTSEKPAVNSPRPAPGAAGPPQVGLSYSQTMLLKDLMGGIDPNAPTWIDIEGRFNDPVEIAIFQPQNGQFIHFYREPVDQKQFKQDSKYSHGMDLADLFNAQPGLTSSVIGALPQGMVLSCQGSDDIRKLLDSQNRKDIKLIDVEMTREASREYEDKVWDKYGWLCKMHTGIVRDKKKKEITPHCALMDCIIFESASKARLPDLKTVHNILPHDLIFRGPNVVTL

Row | SMILES | Potency
25 | NC1(c2ccc(-c3nc4ccn5c(=O)[nH]nc5c4cc3-c3ccccc3)cc2)CCC1 | 3.06 µM (active)
26 | CC(C)(C)C(=O)NCCCC(=O)O | inactive
27 | O=C(O)c1ccccc1Nc1cc(Cl)ccc1C(=O)O | inactive
28 | C[C@H]1COc2c(C3(N)CC3)c(F)cc3c(=O)c(C(=O)O)cn1c23 | inactive
29 | C#C[C@]1(O)CC[C@H]2[C@@H]3[C@H](C)CC4=C(CCC(=O)C4)[C@H]3CC[C@@]21C | inactive
30 | NC(=O)Cc1cccc(C(=O)c2ccccc2)c1N | inactive
31 | CC(=O)OC/C=C(C)/C=C/C=C(C)/C=C/C1=C(C)CCCC1(C)C | inactive
32 | Nc1ccc2c(c1)CN1C(=O)c3ccccc3C1=N2 | inactive
33 | CC(=O)Oc1ccc(C2(c3ccc(OC(C)=O)cc3)C(=O)Nc3ccccc32)cc1 | inactive
34 | C[C@H]1[C@H]2CC[C@H]3[C@@H]4CC=C5C[C@@H](N(C)C)CC[C@]5(C)[C@H]4CC[C@]23CN1C | inactive
35 | CN(C)CCn1nnnc1SCC1=C(C(=O)O)N2C(=O)[C@@H](NC(=O)Cc3csc(N)n3)[C@H]2SC1 | inactive
